From PubChem BioAssay
GSH bead fluor – compound fluorescence on glutathione beads, profiling panel, artefact control, biophysical, 488/530 nm, flow cytometry | fluorescence (KMESF) at 10 µM | GSH beads flow cytometry, compound fluorescence 488/530 nm; stronger effect = higher value | AID 1776, 2009 | 0.25% of 190,000 active; in the data active = fluorescence above about 89;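 also: glutathione beads carrying GST-tagged Bcl family fusion proteins plus one bare bead set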
RGS16-Gao HTS – modulators of RGS16 binding to Galphao, primary screen, biochemical, human proteins, multiplexed bead flow cytometry | Regulator of G-protein signaling 16 (Homo sapiens) + Guanine nucleotide-binding protein … | bead-based flow cytometry RGS16-Galphao binding, fluorescence; actives lie on both sides | binding response (% of control), % at 10 µM | 0.38% of 220,000 active | AID 1441, 2008;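 also: Galphao activated by GDP with aluminum fluoride before binding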
RGS8-Gao – RGS8-Galphao binding modulators, primary screen, biochemical, multiplexed bead flow cytometry; Guanine nucleotide-binding protein G(o) subunit alpha (Homo sapiens), P09471; actives lie on both sides; response (percent of control binding), % at 10 µM; 0.34% of 220,000 active; AID 1423, 2008; in the data active = response below about 60% or above about 140%; inactive = in between;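 also: Galphao activated as the GDP aluminium fluoride complex binding bead-coupled RGS8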
Target sequence (P09471 whole entry, looked up): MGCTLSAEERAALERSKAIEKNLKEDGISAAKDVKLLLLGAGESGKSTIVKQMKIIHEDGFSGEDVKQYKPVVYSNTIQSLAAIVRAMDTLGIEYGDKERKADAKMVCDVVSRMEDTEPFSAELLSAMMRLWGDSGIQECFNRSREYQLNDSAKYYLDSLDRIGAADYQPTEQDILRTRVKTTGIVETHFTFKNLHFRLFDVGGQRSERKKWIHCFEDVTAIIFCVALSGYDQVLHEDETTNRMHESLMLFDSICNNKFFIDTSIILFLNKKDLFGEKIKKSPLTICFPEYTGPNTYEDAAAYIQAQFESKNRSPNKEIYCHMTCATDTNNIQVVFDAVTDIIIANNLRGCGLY
RGS4-Gao reg – modulators of RGS4 binding to Galphao, primary screen, biochemical, multiplexed bead flow cytometry. Guanine nucleotide-binding protein G(o) subunit alpha (Homo sapiens), P09471. actives lie on both sides. binding response (% of control), % at 10 µM. 0.33% of 220,000 active. AID 1415, 2008; in the data active = binding response below about 49% or above about 150%; inactive = in between;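 also: fluorescent Galphao activated with aluminum fluoride binding bead-coupled RGS4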
Avidin fluor – green autofluorescence of compounds with avidin beads – biophysical, 488/530 nm, flow cytometry, artefact control, profiling panel; compound fluorescence 488/530 nm; stronger effect = higher value; fluorescence (KMESF) at 10 µM; 0.38% of 220,000 active; in the data active = fluorescence above about 47
RGS7-Gao reg – RGS7-Galphao binding modulators, primary screen, biochemical, multiplexed bead flow cytometry; Guanine nucleotide-binding protein G(o) subunit alpha (Homo sapiens), P09471; actives lie on both sides; binding response (% of control), % at 10 µM; 0.35% of 220,000 active; in the data active = binding response below about 49% or above about 150%; inconclusive = no clear call, values can overlap the other calls; inactive = in between;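 also: fluorescent Galphao held in activated GDP-AlF4 state binding bead-coupled RGS7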
RGS-Gao – modulators of RGS–Galpha-o binding, primary screen, biochemical, multiplexed beads, flow cytometry, RGS4/7/8/16/19. 99% of 1,600 active. RGS4–Galpha-o binding response, % at 10 µM. multiplexed bead flow cytometry. shares compounds with RGS16-Gao HTS;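 also: fluorescently labeled Galpha-o bound to GDP with aluminium fluoride binding biotinylated RGS beads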
Target sequence (P09471 whole entry, looked up): as above
Target sequence (P49798 whole entry, looked up): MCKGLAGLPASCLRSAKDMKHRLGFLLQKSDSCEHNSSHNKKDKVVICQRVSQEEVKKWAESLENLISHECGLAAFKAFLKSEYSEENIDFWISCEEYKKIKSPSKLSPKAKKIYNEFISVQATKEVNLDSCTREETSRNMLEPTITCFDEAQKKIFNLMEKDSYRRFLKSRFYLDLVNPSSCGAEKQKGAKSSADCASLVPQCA
Biotin-avidin – disruption of biotin probe capture by avidin, counter-screen for RGS protein interaction modulators, biochemical, flow cytometry, bead-based; shares compounds with RGS16-Gao HTS; streptavidin beads, fluorescein-biotin binding; inhibition, % at 10 µM; 1,700 tested, under 10 active; AID 1783, 2009;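 active = inhibition above 50%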;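 also: median green fluorescence of gated singlet beads compared with DMSO control wells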
RGS8-Gao confirm – RGS8-Galphao binding modulators, confirmation, biochemical, multiplexed bead flow cytometry, single concentration; shares compounds with RGS16-Gao HTS; bead-based flow cytometry RGS8-Galphao binding, fluorescence; actives lie on both sides; binding response (% of control), % at 10 µM; 3% of 1,700 active; AID 1836, 2009; in the data active = binding response below about 72% or above about 130%; inactive = in between;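 also: Galphao activated as GDP AlF4 complex before binding bead RGS8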
RGS7-Gao single – RGS7-Galphao binding modulators, confirmation, biochemical, multiplexed bead flow cytometry, single concentration; shares compounds with RGS16-Gao HTS; bead-based flow cytometry RGS7-Galphao binding; actives lie on both sides; response (percent of control binding), % at 10 µM; 7.8% of 1,700 active; AID 1837, 2009; in the data active = response below about 75% or above about 130%; inactive = in between;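 also: fluorescent Galphao activated with GDP and aluminum fluoride binding bead-coupled RGS7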
RGS16-Gao single – modulators of RGS16-Galphao protein binding, confirmation, biochemical, single concentration, multiplexed bead flow cytometry; 4% of 1,700 active; bead-based flow cytometry; actives lie on both sides; shares compounds with RGS16-Gao HTS; response (% of control binding), % at 10 µM; in the data active = response below about 74% or above about 130%; inactive = in between;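 also: Galphao activated as the GDP aluminium fluoride complex binding bead-coupled RGS16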
RGS4-Gao confirm – modulators of RGS4-Galphao protein binding, confirmation, biochemical, single concentration, multiplexed bead flow cytometry; actives lie on both sides; binding response (% of control), % at 10 µM; shares compounds with RGS16-Gao HTS; 4% of 1,700 active; AID 1840, 2009; in the data active = binding response below about 74% or above about 130%; inactive = in between
RGS19-Gao single – regulators of RGS19-Galphao binding, confirmation, biochemical, single point, multiplexed bead flow cytometry; 5% of 1,700 active; AID 1841, 2009; response (percent of control binding), % at 10 µM; shares compounds with RGS16-Gao HTS; bead-based flow cytometry RGS19-Galphao binding; actives lie on both sides; in the data active = response below about 50% or above about 160%; inactive = in between
Hits are given with their value; [ ] = dose if it differs, or a comment. The list is not random: actives were taken first. Their share in the collection is about 1.2%. Unless noted, no rule for the calls is given here.

How did Cc1nnc(SCCN2CCOCC2)c2nn(-c3ccccc3F)c(C)c12 do in these assays?
GSH bead fluor: inactive; RGS16-Gao HTS: 180[activator]; RGS8-Gao: inactive; RGS4-Gao reg: inactive; Avidin fluor: inactive; RGS7-Gao reg: inactive; RGS-Gao: 110; Biotin-avidin: inactive; RGS8-Gao confirm: inactive; RGS7-Gao single: inactive; RGS16-Gao single: inactive; RGS4-Gao confirm: inactive; RGS19-Gao single: inactive

Results for CCN1c2cccc3cccc(c23)S1(=O)=O ?
GSH bead fluor: inactive; RGS16-Gao HTS: inactive; RGS8-Gao: inactive; RGS4-Gao reg: 155[activator]; Avidin fluor: inactive; RGS7-Gao reg: 155[activator]; Biotin-avidin: inactive; RGS8-Gao confirm: inactive; RGS7-Gao single: inactive; RGS16-Gao single: inactive; RGS4-Gao confirm: inactive; RGS19-Gao single: inactive

How did O=C(CCCNS(=O)(=O)c1ccc(Cl)c(Cl)c1)NCCc1ccccn1 do in these assays?
GSH bead fluor: inactive; RGS16-Gao HTS: inactive; RGS8-Gao: 143[activator]; RGS4-Gao reg: inactive; Avidin fluor: inactive; RGS7-Gao reg: 157[activator]; RGS-Gao: 145; Biotin-avidin: inactive; RGS8-Gao confirm: inactive; RGS7-Gao single: inactive; RGS16-Gao single: inactive; RGS4-Gao confirm: inactive; RGS19-Gao single: inactive

Results for Cc1cccnc1NC(=O)NC(=O)c1ccc(C(C)(C)C)s1 ?
RGS16-Gao HTS: inactive; RGS8-Gao: inactive; RGS4-Gao reg: inactive; Avidin fluor: inactive; RGS7-Gao reg: inconclusive

How did O=C(CCNC(=O)c1ccco1)NCc1ccccc1 do in these assays?
GSH bead fluor: inactive; Biotin-avidin: inactive; RGS8-Gao confirm: inactive; RGS7-Gao single: inactive; RGS16-Gao single: inactive; RGS4-Gao confirm: inactive; RGS19-Gao single: inactive

How did COc1ccc(N2CCN(C(CNC(=O)OCc3ccccc3)c3ccco3)CC2)cc1 (stereo not given) do in these assays?
GSH bead fluor: inactive; RGS16-Gao HTS: 189[activator]; RGS8-Gao: inactive; RGS4-Gao reg: inactive; Avidin fluor: inactive; RGS7-Gao reg: inactive; RGS-Gao: 104; Biotin-avidin: inactive; RGS8-Gao confirm: inactive; RGS7-Gao single: inactive; RGS16-Gao single: inactive; RGS4-Gao confirm: inactive; RGS19-Gao single: inactive

What do the screens show for `O=P(CCO)(c1ccccc1)c1ccccc1`?
GSH bead fluor: inactive; RGS16-Gao HTS: inactive; RGS8-Gao: inactive; RGS4-Gao reg: inactive; Avidin fluor: inactive; RGS7-Gao reg: 165.8[activator]; RGS-Gao: 104.1; Biotin-avidin: inactive; RGS8-Gao confirm: inactive; RGS7-Gao single: inactive; RGS16-Gao single: inactive; RGS4-Gao confirm: inactive; RGS19-Gao single: inactive

Results for O=C(O[C@@H]1OC2COC(=O)c3cc(O)c(O)c(O)c3-c3c(cc(O)c(O)c3O)C(=O)O[C@@H]([C@H]1O)[C@@H]2O)c1cc(O)c(O)c(O)c1 ?
GSH bead fluor: inactive; RGS16-Gao HTS: 23; RGS8-Gao: 44; RGS4-Gao reg: 34; Avidin fluor: inactive; RGS7-Gao reg: 22; Biotin-avidin: inactive; RGS8-Gao confirm: 35; RGS7-Gao single: 4.1; RGS16-Gao single: 35; RGS4-Gao confirm: 19; RGS19-Gao single: 42

What do the screens show for `CCOC(=O)/C(C#N)=C/Nc1ccsc1C(=O)OC`?
RGS16-Gao HTS: inactive; RGS8-Gao: inactive; RGS4-Gao reg: inactive; Avidin fluor: inactive; RGS7-Gao reg: inconclusive

How did O=C(Cn1cccc1C(=O)c1ccccc1)NCc1ccc(Cl)cc1 do in these assays?
GSH bead fluor: inactive; RGS16-Gao HTS: inactive; RGS8-Gao: inactive; RGS4-Gao reg: inactive; Avidin fluor: inactive; RGS7-Gao reg: inactive

What do the screens show for `Cc1[nH]n(-c2ccccc2)c(=O)c1C=Nc1ccc(S(=O)(=O)N=C(N)N)cc1`?
RGS16-Gao HTS: inactive; RGS8-Gao: inactive; RGS4-Gao reg: inactive; Avidin fluor: inactive; RGS7-Gao reg: inconclusive

Results for CCCC[n+]1ccn(-c2nc3ccccc3nc2[N-]S(=O)(=O)c2ccccc2)c1 ?
GSH bead fluor: inactive; RGS16-Gao HTS: inactive; RGS8-Gao: inactive; RGS4-Gao reg: inactive; Biotin-avidin: inactive; RGS8-Gao confirm: inactive; RGS7-Gao single: inactive; RGS16-Gao single: inactive; RGS4-Gao confirm: inactive; RGS19-Gao single: inactive

What do the screens show for `CCN1c2ccc(S(=O)(=O)N3CCOCC3)cc2N(Cc2ccc(OC)cc2)C1C` (stereo not given)?
GSH bead fluor: inactive; RGS16-Gao HTS: inactive; RGS8-Gao: 59; RGS4-Gao reg: 48; Avidin fluor: inactive; RGS7-Gao reg: 50; Biotin-avidin: inactive; RGS8-Gao confirm: inactive; RGS7-Gao single: inactive; RGS16-Gao single: inactive; RGS4-Gao confirm: inactive; RGS19-Gao single: inactive

How did CC(C)(C)c1nnc2sc(SCC(=O)c3ccccc3)nn2c1=O do in these assays?
GSH bead fluor: inactive; RGS16-Gao HTS: inactive; RGS8-Gao: inactive; RGS4-Gao reg: inactive; Avidin fluor: inactive; RGS7-Gao reg: inactive

What do the screens show for `COc1ccc(-n2c3c(cc(C(=O)NNc4ccccc4)c2=O)C(=O)CC(C)(C)C3)cc1`?
GSH bead fluor: inactive; RGS16-Gao HTS: inactive; RGS8-Gao: 59; RGS4-Gao reg: 47; Avidin fluor: inactive; RGS7-Gao reg: 47; Biotin-avidin: inactive; RGS8-Gao confirm: inactive; RGS7-Gao single: inactive; RGS16-Gao single: inactive; RGS4-Gao confirm: inactive; RGS19-Gao single: inactive
